Results filed as inconclusive are left out. The source made the active and inactive calls. Unless noted, calls come from the whole dose curve; as a rule, active = well fitted curve in the direction sought with a large enough effect; inconclusive = small, poorly fitted or top-dose-only effect, or another doubt; inactive = no such curve, though single readings can be large; an effect the other way counts as inactive or inconclusive.
Columns and labels:
[1] = biological target: Endonuclease 4 (Escherichia coli (strain K12)) (UniProt P0A6C1); assay: Counterscreen for APE1 Inhibitors: qHTS Validation Assay for Inhibitors of Endonuclease IV (AID 1708)
Procedure, shortened: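 E. coli EndoIV at 2 nM final, preincubated 15 min at room temperature with compound, then 50 nM TAMRA/BHQ-2 THF abasic-site duplex added. Buffer: 50 mM Tris-HCl pH 7.5, 50 mM NaCl, 2 mM MgCl2, 1 mM DTT, 0.01% Tween-20. Kinetic fluorescence increase, third minus first read.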

[2] = qHTS for differential inhibitors of proliferation of Plasmodium falciparum line 7G8 (AID 1815);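 note: parasite growth measured after three days of incubation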; note: potency is the fitted concentration of half-maximal effect
[3] = qHTS for differential inhibitors of proliferation of Plasmodium falciparum line GB4 (AID 1816); conditions: Potency: Plasmodium falciparum GB4 proliferation inhibition;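 note: parasite growth measured after 72 h incubation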; note: potency is the fitted concentration of half-maximal effect
[4] = qHTS for differential inhibitors of proliferation of Plasmodium falciparum line D10 (AID 1877);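 note: parasites grown with compound for 72 h before DNA staining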; note: potency is the fitted concentration of half-maximal effect
[5] = qHTS for differential inhibitors of proliferation of Plasmodium falciparum line Dd2 (AID 1882); conditions: Potency: Plasmodium falciparum Dd2 proliferation inhibition; note: nearly all actives have a fitted effect of over 65% in size; note: potency is the fitted concentration of half-maximal effect
Procedure, shortened: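 Dd2-infected erythrocytes (0.3% parasitemia, 2.5% hematocrit final) incubated with compound 72 h at 37 C, 5% CO2; lysed with saponin/Triton buffer containing SYBR Green I, incubated overnight in the dark, then read by fluorescence (485/535 nm). Normalized to 0.29 uM artemisinin and DMSO.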

[6] = qHTS for differential inhibitors of proliferation of Plasmodium falciparum line W2 (AID 1883); conditions: Potency: Plasmodium falciparum W2 proliferation inhibition;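 note: parasites grown with compound for 72 h before lysis and staining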; note: potency is the fitted concentration of half-maximal effect
[7] = qHTS for differential inhibitors of proliferation of Plasmodium falciparum line HB3 (AID 1886); conditions: Potency: Plasmodium falciparum HB3 proliferation inhibition;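 note: parasites grown with compound for 72 h before SYBR Green readout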; note: potency is the fitted concentration of half-maximal effect
[8] = qHTS for differential inhibitors of proliferation of Plasmodium falciparum line 3D7 (AID 1876); note: potency is the fitted concentration of half-maximal effect
[9] = qHTS Assay for Modulators of Human Peripheral Myelin Protein 22 (PMP22) Expression/Activity (AID 1967; active = well fitted curve in the direction sought with a large enough effect in the signal ratio; the % refers to the signal ratio)
Procedure, shortened: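 Mouse MSC80 Schwann cells carrying Pmp22 promoter–green click beetle luciferase plus EF-alpha–red luciferase control, dosed 24 h at 37 °C. Dual-filter luminescence, overlap-corrected; %Activity from green/red ratio normalised to untreated cells, concentration-response curves fitted.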

Measured: Potency

CC(C)NCC(O)COc1cccc2ccccc12 (centres undefined)
active: [2] 4.47 µM | [3] 2.51 µM | [4] 11.2 µM | [5] 8.91 µM | [6] 2.82 µM | [7] 12.6 µM
inactive: [1]

CN1C2CCC1CC(OC(=O)C(O)c1ccccc1)C2 (centres undefined)
inactive: [1] | [2] | [3] | [8] | [4] | [5] | [7] | [9]

Fc1cccc(/C=N/N=C/c2cccc(F)c2)c1
inactive: [1] | [2] | [3] | [4] | [5] | [7]

O=S(=O)(c1cccc2c(I)cccc12)N1CCCNCC1
active: [6] 7.08 µM
inactive: [1] | [2] | [8] | [4] | [7]

c1ccc(-c2ccccn2)nc1
inactive: [1] | [3] | [8] | [4] | [5] | [7] | [9]

CCCn1c(=O)c2[nH]c(-c3ccc(OCC(=O)NCCN)cc3)nc2n(CCC)c1=O
inactive: [1]
active: [3] 10 µM | [6] 12.6 µM

C[C@@H](NC(=O)/C(C#N)=C/c1ccc(O)c(O)c1)c1ccccc1
inactive: [1]
active: [2] 11.2 µM | [3] 10 µM | [4] 12.6 µM | [6] 11.2 µM | [7] 11.2 µM

NCCNC(=O)c1ncsc1-c1cccc(F)c1
inactive: [1] | [8] | [4] | [7]

Cn1c(=O)c2[nH]c(-c3ccccc3)nc2n(C)c1=O
inactive: [1] | [2] | [3] | [8] | [4] | [5] | [7] | [9]

CCCCCCCCCCCCCCCCCCNC(=O)OCC(COP(=O)([O-])OCC[n+]1ccsc1)OC (centres undefined)
inactive: [1] | [4] | [5] | [9]
active: [3] 11.2 µM | [7] 11.2 µM

CC(C)(C)NCC(O)COc1nsnc1N1CCOCC1 (centres undefined)
inactive: [1] | [8] | [4] | [5] | [7] | [9]

COc1cccc(OC)c1OCCNCC1COc2ccccc2O1 (centres undefined)
active: [2] 7.94 µM | [6] 3.98 µM
inactive: [1]

Oc1cc(O)cc(/C=C/c2ccc(O)c(O)c2)c1
active: [3] 8.91 µM | [8] 10 µM | [5] 12.6 µM | [6] 10 µM | [7] 12.6 µM
inactive: [1]

O=Nc1ccc2oc(=O)ccc2c1
inactive: [1]
active: [2] 12.6 µM | [8] 11.2 µM | [7] 12.6 µM

N#C/C(=C\c1ccc(O)c(O)c1)C(=O)NCCCc1ccccc1
inactive: [1]
active: [2] 8.91 µM | [3] 14.1 µM | [4] 11.2 µM | [6] 7.08 µM | [7] 12.6 µM

COC1=C(OC)C(=O)c2ccccc2C1=O
inactive: [1]
active: [2] 8.91 µM | [3] 10 µM | [8] 10 µM | [4] 11.2 µM | [6] 11.2 µM | [7] 11.2 µM

O=c1[nH]c2cc([N+](=O)[O-])c([N+](=O)[O-])cc2[nH]c1=O
inactive: [1] | [2] | [3] | [8] | [4] | [5] | [7] | [9]

CCCCCCCCCCCCCCCC(=O)NCC(COP(=O)([O-])OCC[N+](C)(C)C)OCC (centres undefined)
inactive: [1] | [2] | [8] | [4] | [5] | [7] | [9]

CCCCC/C=C\CC(O)/C=C/c1cccc(CC(O)CCCCO)n1 (centres undefined)
inactive: [1] | [5]
active: [8] 14.1 µM

Oc1ccc(C2CNCc3sccc32)cc1O (centres undefined)
active: [2] 8.91 µM | [3] 12.6 µM | [4] 11.2 µM | [5] 8.91 µM | [6] 11.2 µM | [7] 11.2 µM
inactive: [1]

O=C(O)[C@@H]1C[C@@H](C(=O)O)N1
inactive: [1] | [2] | [3] | [8] | [4] | [5] | [7] | [9]

NCCSSCCN
inactive: [1] | [2] | [3] | [4] | [5] | [6] | [7] | [9]

O=c1[nH]c2ccccc2n1CCCN1CCN(C(c2ccccc2)c2ccccc2)CC1
active: [2] 7.08 µM | [3] 12.6 µM | [6] 4.47 µM | [7] 14.1 µM
inactive: [1]

N#C/C(=C\c1c[nH]c2ccccc12)C(=O)c1ccc(O)c(O)c1
inactive: [1]
active: [3] 12.6 µM | [8] 12.6 µM | [4] 15.8 µM | [6] 8.91 µM | [7] 12.6 µM

CC1CN(S(=O)(=O)c2cccc3cnccc23)CCN1 (centres undefined)
inactive: [1] | [8] | [4] | [5] | [7] | [9]
active: [3] 11.2 µM | [6] 7.94 µM

Brc1c(Br)c(Br)c2n[nH]nc2c1Br
inactive: [1] | [2] | [3] | [8] | [4] | [5] | [7] | [9]

CCCCN1CCC(n2c(=O)[nH]c3ccccc32)CC1
inactive: [2] | [3] | [8] | [4] | [5] | [7]
active: [6] 8.91 µM

CN[C@H](CC(C)C)C(=O)N[C@H]1C(=O)N[C@@H](CC(N)=O)C(=O)N[C@H]2C(=O)N[C@H]3C(=O)N[C@H](C(=O)N[C@H](C(=O)O)c4cc(O)cc(O)c4-c4cc3ccc4O)[C@H](O)c3ccc(c(Cl)c3)Oc3cc2cc(c3O[C@@H]2O[C@H](CO)[C@@H](O)[C@H](O)[C@H]2O[C@H]2C[C@](C)(N)[C@H](O)[C@H](C)O2)Oc2ccc(cc2Cl)[C@H]1O
inactive: [2] | [3] | [8] | [4] | [5] | [6] | [7] | [9]

O=c1[nH]c2cc(Cl)c(Cl)cc2[nH]c1=O
inactive: [1] | [5]
active: [8] 2.51 µM | [6] 3.55 µM

CCCCCCCCCCCCCCCCCC(=O)OC(CC(=O)O)C[N+](C)(C)C (centres undefined)
inactive: [2] | [3] | [8] | [4] | [5] | [6] | [7]

N.N.O=C(O)C1(C(=O)O)CCC1.[Pt]
inactive: [1] | [5]
active: [8] 12.6 µM | [6] 10 µM

O=C1O/C(=C/Br)CCC1c1cccc2ccccc12 (centres undefined)
active: [6] 11.2 µM
inactive: [1] | [4] | [5] | [7] | [9]

O=C(O)CC[C@@H](C(=O)O)N1C(=O)c2ccccc2C1=O
inactive: [2] | [3] | [8] | [4] | [5] | [6] | [7]

CO/N=C(\C(=O)N[C@@H]1C(=O)N2C(C(=O)O)=C(COC(C)=O)CS[C@H]12)c1csc(N)n1 (stereo in doubt)
inactive: [2] | [3] | [8] | [4] | [5] | [7] | [9]

Ic1ccc(N2CCN(Cc3c[nH]c4ncccc34)CC2)cc1
active: [6] 2.51 µM | [7] 11.2 µM
inactive: [1] | [5]

N=C(N)SCCc1ccc(CCSC(=N)N)cc1
active: [6] 11.2 µM
inactive: [1] | [8] | [5] | [7] | [9]

CC(=O)SCC[N+](C)(C)C
inactive: [2] | [3] | [8] | [4] | [5] | [6] | [7] | [9]

NCCCCCCCCCCN
inactive: [2] | [3] | [8] | [4] | [5] | [7] | [9]

S=C(S)OC1CC2CC1C1CCCC21 (centres undefined)
inactive: [2] | [3] | [8] | [4] | [5] | [6] | [7] | [9]

CCN1/C(=C/C(C)=O)Sc2ccc(OC)cc21
active: [6] 14.1 µM
inactive: [1] | [4] | [5]

CC[C@@H](C)[C@H]1O[C@]2(CC[C@@H]1C)C[C@@H]1C[C@@H](C/C=C(\C)[C@@H](O[C@H]3C[C@H](OC)[C@@H](O[C@H]4C[C@H](OC)[C@@H](O)[C@H](C)O4)[C@H](C)O3)[C@@H](C)/C=C/C=C3\CO[C@@H]4[C@H](O)C(C)=C[C@@H](C(=O)O1)[C@]34O)O2
active: [2] 2 µM | [3] 1.12 µM | [8] 0.794 µM | [4] 2.51 µM | [5] 1.78 µM | [6] 1 µM | [7] 1.12 µM

CCCCCCCC/C=C\CCCCCCCC(=O)NCCO
active: [2] 3.55 µM | [3] 2.51 µM | [8] 3.98 µM | [4] 7.94 µM | [5] 8.91 µM | [6] 2.51 µM | [7] 4.47 µM

C#CCN1C(C)=C(C(=O)OC)C(c2cccc([N+](=O)[O-])c2)C(C(=O)OCC)=C1C (centres undefined)
active: [2] 7.94 µM | [3] 7.08 µM | [8] 11.2 µM | [4] 14.1 µM | [5] 12.6 µM | [6] 4.47 µM | [7] 7.94 µM

COc1ccc(/C=C/C(=O)Nc2ccccc2C(=O)O)cc1OC
inactive: [1] | [5]

Cc1ccccc1CNc1ncnc2c1ncn2C1OC(CO)C(O)C1O (centres undefined)
inactive: [2] | [3] | [8] | [4] | [5] | [6] | [7]

COC(=O)c1c(C)[nH]c(C)c1C(=O)c1ccccc1Cc1ccccc1
active: [2] 7.94 µM | [3] 7.94 µM | [8] 8.91 µM | [4] 14.1 µM | [6] 8.91 µM | [7] 12.6 µM

Source: PubChem BioAssay (NCATS)
